# Data taken from PubChem BioAssay (NCATS).
# Where “and” joins values, the source holds several entries; their conditions need not be identical. Equal entries are not always repeated. Results filed as inconclusive are left out. Where a call stands in place of a potency, no number is given. Values without a mark were called inactive. Calls of active or inactive are those of the source. Calls follow the shape of the dose curve; as a rule, active = well fitted curve in the direction sought with a large enough effect; inconclusive = small, poorly fitted or top-dose-only effect, or another doubt; inactive = no such curve, though single readings can be large; an effect the other way counts as inactive or inconclusive.
# Tests used:
# [1] = biological target: Cytochrome P450 3A7 (Homo sapiens) (UniProt P24462); assay: Cytochrome P450 family 3 subfamily A member 7 (CYP3A7) small molecule antagonists: luciferase biochemical qHTS assay (AID 1963596); conditions: P450-Glo CYP3A7 enzyme luminescence, 1 h; series mostly up to 57.4 µM; also: nearly all actives have a fitted effect of over 40% in size
# Procedure, shortened: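 Recombinant CYP3A7 P450-Glo luminescent assay: enzyme-proluciferin substrate mix preincubated with compound 10 min at room temperature, reaction started with NADPH regeneration system for 1 h. Luciferin detected by luminescence; ketoconazole as positive control.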
# [2] = Viability qHTS for spleen associated tyrosine kinase inhibitor (SYKi) naive MV4-11 cells (AID 1963823); conditions: MV4-11 AML viability, CellTiter-Glo luminescence, 72 h; series mostly up to 45 µM; also: nearly all actives have a fitted effect of over 40% in size; also: potency is read from the fitted curve at half-maximal effect
# Procedure, shortened: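 qHTS, SYK inhibitor-naive MV4-11; 500 cells/well; 72 hr compound exposure, 37 C; CellTiter-Glo added, 10 min RT; luminescence read.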
# [3] = Viability qHTS for spleen associated tyrosine kinase inhibitor (SYKi) drug resistant MV4-11 cells (AID 1963824); conditions: SYKi-resistant MV4-11 viability, CellTiter-Glo, 72 h; series mostly up to 45 µM; also: nearly all actives have a fitted effect of over 35% in size; also: potency is read from the fitted curve at half-maximal effect
# Procedure, shortened: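 CellTiter-Glo luminescence, read 10 min after reagent addition, reports viability after a 72 hr compound exposure. Cells are an MV4-11 line made resistant to SYK inhibition, seeded at 500 per well onto compound-containing plates.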
# [4] = Cellular viability qHTS for adrenocortical cancer (ACC) cell line SW-13 (AID 1963989); conditions: SW-13 ACC cells viability, CellTiter-Glo, 48 h; activity (max response): stronger effect = lower value; also: nearly all actives have a fitted effect of over 65% in size; also: potency is read from the fitted curve at half-maximal effect;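 as to activity (max response): cells grown in serum-free medium with ITS supplement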
# Procedure, shortened: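 48 h treatment, SW-13 in ITS/DMEM serum-free; doses up to 46 uM; readout CellTiter-Glo luminescence; curve fit four-parameter logistic.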
# [5] = Cellular viability qHTS for adrenocortical cancer (ACC) cell line NCI-H295R (AID 1963990); conditions: CellTiter-Glo ATP luminescence, 48 h; series mostly up to 46.1 µM; also: nearly all actives have a fitted effect of over 60% in size; also: potency is read from the fitted curve at half-maximal effect
# Procedure, shortened: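 Compound titrations (up to 46 uM final) are applied to NCI-H295R cultures for 48 h at 37C. Viable cell number is estimated by CellTiter-Glo signal, normalised to DMSO and doxorubicin controls.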
# Chain of Cytochrome P450 3A7 (Homo sapiens) (P24462 whole entry, looked up): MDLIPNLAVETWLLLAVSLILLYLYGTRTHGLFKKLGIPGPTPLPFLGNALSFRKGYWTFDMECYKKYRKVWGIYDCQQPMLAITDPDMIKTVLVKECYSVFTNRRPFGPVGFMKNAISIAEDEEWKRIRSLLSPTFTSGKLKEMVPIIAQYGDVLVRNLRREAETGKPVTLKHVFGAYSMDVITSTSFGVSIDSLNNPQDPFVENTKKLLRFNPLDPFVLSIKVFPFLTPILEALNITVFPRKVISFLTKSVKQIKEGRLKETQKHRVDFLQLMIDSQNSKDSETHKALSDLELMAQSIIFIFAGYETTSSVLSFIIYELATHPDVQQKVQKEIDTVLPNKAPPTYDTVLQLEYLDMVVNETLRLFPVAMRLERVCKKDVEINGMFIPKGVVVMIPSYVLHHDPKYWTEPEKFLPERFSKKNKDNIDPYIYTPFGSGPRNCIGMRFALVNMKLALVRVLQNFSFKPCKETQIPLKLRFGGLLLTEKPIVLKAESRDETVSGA
Structure (SMILES),Potency [1],Potency [2],Potency [3],activity (max response) [4],Potency [5],Potency [4]
CC(=O)CCCCn1c(=O)c2c(ncn2C)n(C)c1=O,inactive,inactive,inactive,7.09%,inactive,–
O=[N+]([O-])c1cncn1CCN1CCOCC1,inactive,inactive,inactive,13.4% and -13.9%,inactive,–
C[C@H]1O[C@@H](n2cc(F)c(=O)[nH]c2=O)[C@H](O)[C@@H]1O,inactive,3.76 µM (active) and 2.35 µM (active),2.11 µM (active) and 1.05 µM (active),-3.76% and -5.78%,inactive,–
O=c1[nH]c2ccccc2c(=O)n1CCCl,inactive,inactive,inactive,10.7%,inactive,–
CN(C)C1CCN(C(=O)c2ccc(NC(=O)Nc3ccc(-c4nc(N5CCOCC5)nc(N5CCOCC5)n4)cc3)cc2)CC1,inactive,14.6 nM (active),18.4 nM (active),–,2.24 µM (active),0.251 µM (active)
Cc1sccc1Br,inactive,inactive,inactive,-3.04%,inactive,–
Nc1nc2c(ncn2CCC(CO)CO)c(=O)[nH]1,inactive,inactive,inactive,-4.77%,inactive,–
CN(C)CCOC(=O)COc1ccc(Cl)cc1,inactive,inactive,inactive,4.85%,inactive,–
O=c1[nH]c(=O)c2ccccc2o1,inactive,inactive,inactive,6.04%,inactive,–
NC(=O)N1c2ccccc2C=Cc2ccccc21,inactive,inactive,inactive,8.83%,inactive,–
